The values that follow come from PMC5700166.

What all share (experiment): protein-binding microarray (PBM); PBM: ~300 nM protein, 6 mM HEPES pH 7.8, 80 mM KCl, 0.5 mM EDTA, 0.5 mM EGTA, 6% glycerol, 35 ng/ul poly-dIdC, 1% milk, 1 h, room temperature; Ap Aiptasia and Nv Nematostella (sea anemones) / Co Capsaspora / Aq Amphimedon (sponge) / Dm Drosophila / Hu human; RHD is the Rel homology domain; high values mean tight binding
Common to all, as to details: dsDNA, one strand shown

The target of one test is T1, GST-Ap-NF-kB RHD (Exaiptasia pallida (Aiptasia), UniProt A0A913YAJ5 2-422).
T1 sequence: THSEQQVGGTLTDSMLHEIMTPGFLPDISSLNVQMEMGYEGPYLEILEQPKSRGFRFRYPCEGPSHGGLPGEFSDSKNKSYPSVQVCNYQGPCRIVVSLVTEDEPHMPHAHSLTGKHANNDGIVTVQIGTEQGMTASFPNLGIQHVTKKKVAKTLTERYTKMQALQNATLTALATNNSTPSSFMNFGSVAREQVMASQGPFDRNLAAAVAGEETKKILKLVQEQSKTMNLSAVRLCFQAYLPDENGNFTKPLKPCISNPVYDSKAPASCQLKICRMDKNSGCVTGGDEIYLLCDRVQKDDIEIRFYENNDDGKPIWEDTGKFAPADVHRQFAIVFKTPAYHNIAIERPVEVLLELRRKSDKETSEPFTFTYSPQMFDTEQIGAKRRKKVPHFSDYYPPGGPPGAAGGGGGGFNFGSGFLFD

Test [1] addresses T2, GST-Nv-NF-kB (Cys allele) (Nematostella vectensis, UniProt E5G601 2-411).
T2 sequence: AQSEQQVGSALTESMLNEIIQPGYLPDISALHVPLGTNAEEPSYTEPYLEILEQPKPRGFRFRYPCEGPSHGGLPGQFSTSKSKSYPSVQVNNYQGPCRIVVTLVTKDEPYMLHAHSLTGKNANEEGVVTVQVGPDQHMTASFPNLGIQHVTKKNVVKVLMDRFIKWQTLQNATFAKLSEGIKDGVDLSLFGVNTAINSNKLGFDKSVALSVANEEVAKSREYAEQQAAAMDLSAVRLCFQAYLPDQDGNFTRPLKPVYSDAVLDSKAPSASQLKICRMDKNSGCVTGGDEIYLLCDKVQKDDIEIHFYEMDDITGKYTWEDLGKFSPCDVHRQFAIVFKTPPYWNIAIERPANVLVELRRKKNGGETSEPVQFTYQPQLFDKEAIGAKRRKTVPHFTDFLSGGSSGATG

Test [2] addresses T3, GST-Nv-NF-kB (Ser allele) (Nematostella vectensis, UniProt A7UNT2 2-411).
T3 sequence: T2 sequence with Q21R, C66S, S207N, E215Q, V217A, E225K, A268E, D399E

In another test the target is T4, GST-Co-NF-kB (Capsaspora owczarzaki, UniProt F1ARL5 200-546).
T4 sequence: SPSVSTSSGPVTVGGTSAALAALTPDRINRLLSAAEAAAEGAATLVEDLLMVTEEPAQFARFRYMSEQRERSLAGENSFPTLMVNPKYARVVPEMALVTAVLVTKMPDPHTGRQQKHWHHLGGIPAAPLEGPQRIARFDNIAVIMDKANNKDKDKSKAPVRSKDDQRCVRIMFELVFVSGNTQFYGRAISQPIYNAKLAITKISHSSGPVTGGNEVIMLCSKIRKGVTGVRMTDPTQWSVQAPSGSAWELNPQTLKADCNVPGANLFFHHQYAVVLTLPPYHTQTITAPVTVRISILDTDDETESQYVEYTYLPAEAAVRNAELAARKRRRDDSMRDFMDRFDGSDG

Another test addresses T5, GST-Dm-Relish (Drosophila melanogaster, UniProt Q94527 99-473).
T5 sequence: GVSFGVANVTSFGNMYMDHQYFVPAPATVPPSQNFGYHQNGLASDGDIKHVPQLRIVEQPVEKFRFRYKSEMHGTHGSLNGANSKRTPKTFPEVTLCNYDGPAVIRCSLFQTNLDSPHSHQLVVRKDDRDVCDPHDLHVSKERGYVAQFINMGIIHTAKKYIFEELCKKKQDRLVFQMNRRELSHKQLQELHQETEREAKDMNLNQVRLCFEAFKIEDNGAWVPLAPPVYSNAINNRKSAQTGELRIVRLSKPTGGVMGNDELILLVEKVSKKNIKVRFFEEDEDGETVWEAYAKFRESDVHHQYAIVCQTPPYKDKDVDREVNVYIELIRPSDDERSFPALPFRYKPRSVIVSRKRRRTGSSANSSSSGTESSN

The next test addresses T6, GST-Aq-NF-kB (Amphimedon queenslandica, UniProt A9Y5G7 2-389).
T6 sequence: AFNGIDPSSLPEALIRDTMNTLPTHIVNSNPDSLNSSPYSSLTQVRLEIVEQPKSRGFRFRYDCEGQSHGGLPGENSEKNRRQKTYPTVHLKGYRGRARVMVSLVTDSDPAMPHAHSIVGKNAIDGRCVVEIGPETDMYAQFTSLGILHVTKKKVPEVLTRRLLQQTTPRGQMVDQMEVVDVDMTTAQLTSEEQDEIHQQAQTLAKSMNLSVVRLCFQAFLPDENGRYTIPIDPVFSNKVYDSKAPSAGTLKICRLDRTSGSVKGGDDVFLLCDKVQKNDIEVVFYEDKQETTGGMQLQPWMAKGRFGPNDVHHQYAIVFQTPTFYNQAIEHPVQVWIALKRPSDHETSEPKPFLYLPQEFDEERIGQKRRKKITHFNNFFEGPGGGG

In a further test the target is GST-Hu-p50 (Homo sapiens, UniProt P19838 7-356).

Substitutions are numbered along the chain they refer to.

Sequence of GST-Hu-p50 (P19838 7-356): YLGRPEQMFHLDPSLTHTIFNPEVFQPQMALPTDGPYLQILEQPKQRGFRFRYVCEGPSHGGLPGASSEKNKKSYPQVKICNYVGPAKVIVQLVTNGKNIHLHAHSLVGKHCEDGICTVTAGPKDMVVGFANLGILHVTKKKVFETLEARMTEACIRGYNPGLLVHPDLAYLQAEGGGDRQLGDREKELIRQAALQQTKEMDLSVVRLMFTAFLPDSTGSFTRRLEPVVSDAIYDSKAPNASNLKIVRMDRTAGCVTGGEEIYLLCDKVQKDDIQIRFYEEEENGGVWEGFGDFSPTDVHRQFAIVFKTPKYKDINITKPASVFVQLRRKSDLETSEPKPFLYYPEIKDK

Take “CCGATTAACATCAATCTTCCCCCTGATGTTAATCGGGTCTTGATTCGCTTGACGCTGCTG”: the binding signal worked out at 5.77 z-score with GST-Ap-NF-kB RHD; 6.99 z-score in test [1]; 7.73 z-score in test [2]; 9.37 z-score with GST-Co-NF-kB; 4.07 z-score with GST-Dm-Relish; 6.23 z-score in the test with GST-Aq-NF-kB. Moreover, the binding signal in the test with GST-Hu-p50 is 6.3 z-score.
Consider “CCGATTAACATCAGGATCCCCCCTGATGTTAATCGGGTCTTGATTCGCTTGACGCTGCTG”, for which the binding signal turned out to be 8.27 z-score with GST-Ap-NF-kB RHD; 6.24 z-score in test [1]; 6.33 z-score in test [2]; 5.45 z-score with GST-Co-NF-kB; 8.78 z-score with GST-Dm-Relish; 6.39 z-score in the test with GST-Aq-NF-kB. The binding signal in the test with GST-Hu-p50 was 6.19 z-score.
With “CCGATTAACATCAGCCCGGGAAATGATGTTAATCGGGTCTTGATTCGCTTGACGCTGCTG”, the binding signal in the test with GST-Ap-NF-kB RHD is 2.45 z-score; in test [1] it was 2.27 z-score; in test [2], 2.11 z-score; with GST-Co-NF-kB it was 3.24 z-score; in the test with GST-Dm-Relish it was 1.04 z-score; with GST-Aq-NF-kB, 2.09 z-score. This sequence also yielded a binding signal in the test with GST-Hu-p50 of 1.28 z-score.
As to “CCGATTAACATCAGAGATTTCCCTGATGTTAATCGGGTCTTGATTCGCTTGACGCTGCTG”, the binding signal was determined as 3.94 z-score in the test with GST-Ap-NF-kB RHD; 5.69 z-score in test [1]; 6.13 z-score in test [2]; 3.92 z-score with GST-Co-NF-kB; 2.1 z-score with GST-Dm-Relish; 5.48 z-score in the test with GST-Aq-NF-kB. The sequence further showed a binding signal with GST-Hu-p50 of 4.51 z-score.
Consider “CCGATTAACATCAAGGGGGAAATTGATGTTAATCGGGTCTTGATTCGCTTGACGCTGCTG”, for which the binding signal with GST-Ap-NF-kB RHD is 7.69 z-score; in test [1], 8.6 z-score; in test [2], 10.5 z-score; with GST-Co-NF-kB, 8.86 z-score; with GST-Dm-Relish it was 5.87 z-score; in the test with GST-Aq-NF-kB, 7.06 z-score. For the same sequence, the binding signal with GST-Hu-p50 is 7.51 z-score.
With “CCGATTAACATCAGCAATTTCCCTGATGTTAATCGGGTCTTGATTCGCTTGACGCTGCTG”, the binding signal was 3.13 z-score with GST-Ap-NF-kB RHD; 4.55 z-score in test [1]; 5.81 z-score in test [2]; 3.47 z-score with GST-Co-NF-kB; 1.78 z-score in the test with GST-Dm-Relish; 3.79 z-score with GST-Aq-NF-kB. Further, the binding signal in the test with GST-Hu-p50 is 3.52 z-score.
With “CCGATTAACATCAATACTCCCCCTGATGTTAATCGGGTCTTGATTCGCTTGACGCTGCTG”, the binding signal with GST-Ap-NF-kB RHD was 6.61 z-score; in test [1], 5.41 z-score; in test [2], 6.73 z-score; in the test with GST-Co-NF-kB, 8.03 z-score; with GST-Dm-Relish, 3.95 z-score; in the test with GST-Aq-NF-kB, 4.97 z-score. For the same sequence, the binding signal in the test with GST-Hu-p50 is 6.4 z-score.
With “CCGATTAACATCAGGGGAATCCATGATGTTAATCGGGTCTTGATTCGCTTGACGCTGCTG”, the binding signal with GST-Ap-NF-kB RHD came to 8.88 z-score; in test [1], 9.29 z-score; in test [2] it was 9.54 z-score; with GST-Co-NF-kB it was 5.44 z-score; with GST-Dm-Relish, 9.65 z-score; with GST-Aq-NF-kB, 7 z-score. Further, the binding signal with GST-Hu-p50 turned out to be 6.48 z-score.
In the case of “CCGATTAACATCACATTCCCCCCTGATGTTAATCGGGTCTTGATTCGCTTGACGCTGCTG”, the binding signal amounted to 6.91 z-score with GST-Ap-NF-kB RHD; 6.39 z-score in test [1]; 6.97 z-score in test [2]; 8.44 z-score with GST-Co-NF-kB; 4.58 z-score with GST-Dm-Relish; 5.7 z-score with GST-Aq-NF-kB. In the test with GST-Hu-p50, the binding signal stood at 5.73 z-score.
As to “CCGATTAACATCAAAAGTCCCCTTGATGTTAATCGGGTCTTGATTCGCTTGACGCTGCTG”, the binding signal with GST-Ap-NF-kB RHD is 8.69 z-score; in test [1] it was 9.23 z-score; in test [2], 8.99 z-score; with GST-Co-NF-kB, 3.35 z-score; in the test with GST-Dm-Relish it was 9.45 z-score; in the test with GST-Aq-NF-kB it was 7.89 z-score. In the test with GST-Hu-p50, the binding signal was determined as 7.27 z-score.
In the case of “CCGATTAACATCAAATTCCCAACTGATGTTAATCGGGTCTTGATTCGCTTGACGCTGCTG”, the binding signal in the test with GST-Ap-NF-kB RHD is 2.17 z-score; in test [1], 3.56 z-score; in test [2], 3.7 z-score; with GST-Co-NF-kB it was 2.15 z-score; with GST-Dm-Relish, 3.39 z-score; in the test with GST-Aq-NF-kB it was 2.22 z-score. The binding signal with GST-Hu-p50 was determined as 2.66 z-score.
As to “CCGATTAACATCAGGATTTCCCATGATGTTAATCGGGTCTTGATTCGCTTGACGCTGCTG”, the binding signal came out at 3.95 z-score with GST-Ap-NF-kB RHD; 5.23 z-score in test [1]; 4.48 z-score in test [2]; 3.18 z-score in the test with GST-Co-NF-kB; 5.84 z-score with GST-Dm-Relish; 5.27 z-score with GST-Aq-NF-kB. The binding signal with GST-Hu-p50 is 3.73 z-score.
